Measurements reported in PubChem BioAssay.
Active and inactive are the calls of the source.

Columns and labels:
[1] = tested on: Plasmodium falciparum Sir2 (PF13_0152, Sir2A); experiment: pfSir2 binders on small-molecule microarrays, primary screen, biochemical, small-molecule microarray, 635 nm fluorescence (AID 1098); conditions: small-molecule microarray binding, fluorescence 635 nm; higher = more signal;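 also: score merges spot fluorescence intensity with its signal-to-noise ratio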
[2] = small-molecule microarray binders of probe aDKK1, primary screen, biochemical, biotinylated probe, 635/667 nm fluorescence (AID 1099); conditions: higher = more signal;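 also: score merges 667nm spot fluorescence with signal to noise across triplicate slides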
[3] = small-molecule microarray binders of probe aCHRDL2, primary screen, biochemical, biotinylated probe, 635/667 nm fluorescence (AID 1100); conditions: higher = more signal
[4] = splicing luciferase reporter signal modulators, primary screen, spliceosome inhibition project, cell-based, HEK293, splice +/- reporter (AID 1101); conditions: luminescence, 24 h, higher = more signal, called active from +8 up or from −8 down;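 also: HEK293 cells carrying a splicing-competent luciferase reporter gene; test concentration not given here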
[5] = target: Fibroblast growth factor 10 (Homo sapiens) (UniProt O15520); experiment: FGF10 binders on small-molecule microarrays, primary screen, biochemical, small-molecule microarray, 635 nm fluorescence (AID 1102); conditions: FGF10 binding, fluorescence 635 nm, higher = more signal
[6] = tested on: glycogen synthase kinase-3 (GSK3A per assay name; protocol says GSK3B); experiment: GSK3 binders on small-molecule microarrays, primary screen, biochemical, small-molecule microarray, 635 nm fluorescence, GSK3A (AID 1103); conditions: small-molecule microarray binding, fluorescence 635 nm; higher = more signal; also: the record names both GSK3A and GSK3B
[7] = target: Epidermal growth factor receptor (Homo sapiens) (UniProt P00533); experiment: EGFR binders on small-molecule microarrays, primary screen, biochemical, small-molecule microarray, 635 nm fluorescence (AID 1104); conditions: EGFR binding, higher = more signal;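 also: score merges 667 nm emission intensity with spot signal to noise over triplicate slides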
[8] = target: Follistatin-related protein 3 (Homo sapiens) (UniProt O95633); experiment: FSTL3 binders on small-molecule microarrays, primary screen, biochemical, small-molecule microarray, 635 nm fluorescence (AID 1105); conditions: FSTL3 binding, higher = more signal;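 also: score merges emission near 667 nm and signal to noise per printed spot across three slides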
[9] = target: Dickkopf-related protein 1 (Homo sapiens) (UniProt O94907); experiment: DKK1 binders on small-molecule microarrays, primary screen, biochemical, small-molecule microarray, 635 nm fluorescence scan (AID 1106); conditions: DKK1 binding, higher = more signal;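 also: score merges emission near 667 nm with signal to noise over three replicate slides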
[10] = tested on: Inhibin beta A chain (activin A); experiment: INHBA (activin A) binders on microarrays, primary screen, biochemical, small-molecule microarray, 635 nm fluorescence scan (AID 1107); conditions: small-molecule microarray binding, higher = more signal;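 also: mouse activin A protein probed at 4.33 µg/mL on printed slides; score merges bound-protein fluorescence near 667 nm with spot signal-to-noise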
[11] = tested on: Human papillomavirus type 1a protein E7 (residues 44-93); experiment: HPV1a E7 fragment binders on microarrays, primary screen, biochemical, small-molecule microarray, residues 44-93, 635 nm fluorescence (AID 1108); conditions: small-molecule microarray binding, fluorescence 635 nm; higher = more signal;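 also: E7 fragment applied at 1 µg/mL in TBST for 1 h at 4 C; score combines spot fluorescence with its signal to noise ratio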
[12] = modulators of HCV replicon luciferase signal, primary screen, HCV replication inhibitor project, Huh7 cells, luciferase reporter (AID 1109); conditions: 48 h, higher = more signal;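 also: huh7 hepatoma cells harbouring a luciferase neomycin HCV replicon reporter; luciferase luminescence as measure of HCV replicon replication; test concentration not given here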
[13] = target: Left-right determination factor 2 (Homo sapiens) (UniProt O00292); experiment: LEFTY2 binders on small-molecule microarrays, primary screen, biochemical, small-molecule microarray, 635 nm fluorescence scan (AID 1110); conditions: LEFTY2 binding, higher = more signal
[14] = target: Calmodulin-1 (Homo sapiens) (UniProt P0DP23); experiment: CALM1 binders on microarrays, EGTA buffer, profiling panel, biochemical, small-molecule microarray, Cy5-labelled CALM1 (AID 1111); conditions: Cy5-CALM1 binding fluorescence, higher = more signal;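 also: labelled calmodulin applied in Tris saline Tween buffer holding calcium plus EGTA and DTT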
[15] = target: Calmodulin-1 (Homo sapiens) (UniProt P0DP23); experiment: calcium-bound CALM1 binders on microarrays, profiling panel, artefact control for SMM control-protein annotation, biochemical, small-molecule microarray, Cy5-labelled CALM1, plus calcium (AID 1112); conditions: Cy5-CALM1 binding fluorescence, higher = more signal;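 also: score merges spot fluorescence with signal to noise from triplicate slides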
[16] = small-molecule microarray binders of probe aWnt5a, primary screen, biochemical, biotinylated probe, 635/667 nm fluorescence (AID 1113); conditions: higher = more signal;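 also: score merges 667 nm fluorescence intensity with signal-to-noise per printed feature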
[17] = small-molecule microarray binders of probe aShh, primary screen, biochemical, biotinylated probe, 635/667 nm fluorescence (AID 1114); conditions: higher = more signal;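 also: probe is biotin-labelled aShh protein from a stem cell growth factor screen; measures binding of labelled protein to compounds printed on the slide; score merges feature fluorescence at 667 nm with signal-to-noise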
[18] = small-molecule microarray binders of probe aNog, primary screen, biochemical, biotinylated probe, 635/667 nm fluorescence (AID 1115); conditions: higher = more signal;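 also: probe is biotinylated aNog protein used at 0.15 µg/mL for 1 h at 4 C; z-score combines 667 nm fluorescence of each spot with its signal to noise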
[19] = target: Torsin-1A-interacting protein 1 (Homo sapiens) (UniProt Q5JTV8); experiment: LAP1 binders from COS7 cell lysate, primary screen, small-molecule microarray, 635/667 nm fluorescence (AID 1116); conditions: COS7-hLAP1 lysate binding, 635 nm fluorescence, higher = more signal
[20] = target: Alpha-bungarotoxin (Bungarus multicinctus) (UniProt P60615); experiment: alpha-bungarotoxin binders on microarray, profiling panel, artefact control for SMM control protein annotation, biochemical, small-molecule microarray, Alexa647 label, 635/667 nm fluorescence (AID 1117); conditions: alpha-BTX-A647 binding fluorescence, higher = more signal
Chain of Alpha-bungarotoxin (Bungarus multicinctus) (P60615 whole entry, looked up): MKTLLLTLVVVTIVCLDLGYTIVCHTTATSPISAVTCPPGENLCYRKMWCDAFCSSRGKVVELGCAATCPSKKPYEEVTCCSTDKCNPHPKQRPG

Chain of Dickkopf-related protein 1 (Homo sapiens) (O94907 whole entry, looked up): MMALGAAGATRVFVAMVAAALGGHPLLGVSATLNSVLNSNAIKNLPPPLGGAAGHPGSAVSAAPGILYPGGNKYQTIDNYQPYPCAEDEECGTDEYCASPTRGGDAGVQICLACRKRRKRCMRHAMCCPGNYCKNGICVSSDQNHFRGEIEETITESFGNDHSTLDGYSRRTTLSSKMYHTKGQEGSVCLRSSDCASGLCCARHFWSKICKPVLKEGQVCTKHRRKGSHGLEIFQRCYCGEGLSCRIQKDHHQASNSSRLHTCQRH
Chain of Follistatin-related protein 3 (Homo sapiens) (O95633 whole entry, looked up): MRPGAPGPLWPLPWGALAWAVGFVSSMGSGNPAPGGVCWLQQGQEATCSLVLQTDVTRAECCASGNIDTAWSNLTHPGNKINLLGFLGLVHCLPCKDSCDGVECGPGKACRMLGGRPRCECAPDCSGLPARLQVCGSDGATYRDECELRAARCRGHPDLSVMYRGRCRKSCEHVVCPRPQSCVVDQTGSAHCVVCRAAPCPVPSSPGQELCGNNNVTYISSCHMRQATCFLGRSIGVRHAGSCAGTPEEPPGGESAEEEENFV
Chain of Torsin-1A-interacting protein 1 (Homo sapiens) (Q5JTV8 whole entry, looked up): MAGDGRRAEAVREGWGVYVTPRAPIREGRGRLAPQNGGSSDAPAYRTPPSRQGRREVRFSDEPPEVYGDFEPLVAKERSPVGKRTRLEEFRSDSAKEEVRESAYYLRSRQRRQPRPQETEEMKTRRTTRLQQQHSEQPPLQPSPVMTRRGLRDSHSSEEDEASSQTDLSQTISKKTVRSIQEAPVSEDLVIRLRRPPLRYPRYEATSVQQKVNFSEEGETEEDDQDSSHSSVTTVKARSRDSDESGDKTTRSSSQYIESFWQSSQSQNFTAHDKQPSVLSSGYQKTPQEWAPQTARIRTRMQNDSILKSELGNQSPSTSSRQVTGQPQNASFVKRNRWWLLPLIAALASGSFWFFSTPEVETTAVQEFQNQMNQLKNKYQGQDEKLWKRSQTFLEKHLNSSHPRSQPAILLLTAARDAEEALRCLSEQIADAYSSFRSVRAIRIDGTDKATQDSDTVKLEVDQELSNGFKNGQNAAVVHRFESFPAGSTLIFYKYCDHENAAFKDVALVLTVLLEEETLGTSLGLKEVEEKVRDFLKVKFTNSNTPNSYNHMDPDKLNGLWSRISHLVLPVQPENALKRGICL
Chain of Epidermal growth factor receptor (Homo sapiens) (P00533 whole entry, looked up): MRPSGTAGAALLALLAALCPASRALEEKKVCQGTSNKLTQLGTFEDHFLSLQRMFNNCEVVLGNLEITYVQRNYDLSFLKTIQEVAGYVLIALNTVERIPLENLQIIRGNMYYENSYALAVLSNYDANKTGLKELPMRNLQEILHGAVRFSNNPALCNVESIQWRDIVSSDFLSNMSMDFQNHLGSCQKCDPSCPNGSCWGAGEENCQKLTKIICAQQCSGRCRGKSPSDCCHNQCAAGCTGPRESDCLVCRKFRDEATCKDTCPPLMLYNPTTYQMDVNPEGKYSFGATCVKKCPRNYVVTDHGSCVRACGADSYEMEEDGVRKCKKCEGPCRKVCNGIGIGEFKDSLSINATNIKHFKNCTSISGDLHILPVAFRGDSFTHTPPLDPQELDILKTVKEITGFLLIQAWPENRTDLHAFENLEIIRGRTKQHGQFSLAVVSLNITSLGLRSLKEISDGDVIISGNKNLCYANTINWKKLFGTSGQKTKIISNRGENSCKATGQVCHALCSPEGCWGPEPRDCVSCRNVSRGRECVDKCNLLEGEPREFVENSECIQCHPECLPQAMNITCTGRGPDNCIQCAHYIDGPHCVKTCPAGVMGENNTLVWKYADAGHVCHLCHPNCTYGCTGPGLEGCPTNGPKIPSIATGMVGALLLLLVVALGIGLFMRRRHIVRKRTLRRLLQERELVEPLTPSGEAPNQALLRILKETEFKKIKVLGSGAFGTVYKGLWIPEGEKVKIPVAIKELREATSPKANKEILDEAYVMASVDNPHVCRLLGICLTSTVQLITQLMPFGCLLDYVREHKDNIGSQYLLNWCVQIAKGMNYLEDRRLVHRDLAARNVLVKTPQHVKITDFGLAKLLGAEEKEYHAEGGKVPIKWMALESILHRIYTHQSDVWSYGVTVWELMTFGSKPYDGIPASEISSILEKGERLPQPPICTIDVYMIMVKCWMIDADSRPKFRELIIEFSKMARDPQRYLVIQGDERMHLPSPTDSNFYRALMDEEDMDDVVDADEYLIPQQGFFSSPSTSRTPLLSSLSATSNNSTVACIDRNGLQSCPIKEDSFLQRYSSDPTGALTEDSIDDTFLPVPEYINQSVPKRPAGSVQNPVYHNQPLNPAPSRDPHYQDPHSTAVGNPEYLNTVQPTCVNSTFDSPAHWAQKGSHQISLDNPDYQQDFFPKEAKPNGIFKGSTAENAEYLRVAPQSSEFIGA
Chain of Left-right determination factor 2 (Homo sapiens) (O00292 whole entry, looked up): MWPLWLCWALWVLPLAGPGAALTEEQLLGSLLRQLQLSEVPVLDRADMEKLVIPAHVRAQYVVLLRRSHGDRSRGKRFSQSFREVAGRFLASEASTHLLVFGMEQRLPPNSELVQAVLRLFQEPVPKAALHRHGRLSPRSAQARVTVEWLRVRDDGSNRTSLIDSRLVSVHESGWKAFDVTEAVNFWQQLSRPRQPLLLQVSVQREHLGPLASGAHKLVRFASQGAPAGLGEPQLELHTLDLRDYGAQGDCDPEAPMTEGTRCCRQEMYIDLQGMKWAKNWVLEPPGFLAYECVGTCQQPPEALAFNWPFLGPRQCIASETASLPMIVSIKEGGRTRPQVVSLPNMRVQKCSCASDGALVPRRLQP
Chain of Fibroblast growth factor 10 (Homo sapiens) (O15520 whole entry, looked up): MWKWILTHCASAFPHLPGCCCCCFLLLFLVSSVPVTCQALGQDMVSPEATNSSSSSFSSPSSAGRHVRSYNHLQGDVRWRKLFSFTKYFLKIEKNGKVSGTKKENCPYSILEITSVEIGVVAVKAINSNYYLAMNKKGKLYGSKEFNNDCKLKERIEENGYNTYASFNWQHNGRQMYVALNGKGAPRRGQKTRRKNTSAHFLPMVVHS

Structure (SMILES) | composite z-score [1] | composite z-score [2] | composite z-score [3] | z-score [4] | composite z-score [5] | composite z-score [6] | composite z-score [7] | composite z-score [8] | composite z-score [9] | composite z-score [10] | composite z-score [11] | z-score [12] | composite z-score [13] | composite z-score [14] | composite z-score [15] | composite z-score [16] | composite z-score [17] | composite z-score [18] | composite z-score [19] | composite z-score [20]
C=CCC(OC(C)=O)[C@@H]1[C@@H](N(Cc2cccc3ccccc23)C(=O)c2cccc3ccccc23)c2cc(OCCCO)ccc2N1C(=O)Cc1ccc(OC)cc1 (stereo not given in full) | 0.387 | 0.15 | 0.213 | -2.53 (inactive) | 0.481 | 0.311 | 0.129 | 0.478 | 0.388 | 1.18 | -0.37 | -0.348 | 0.384 | 0.293 | 0.394 | -0.0107 | 0.0284 | 0.466 | 0.703 | 0.549
C=CCN1C(=O)[C@@]2(O[C@@H](CCn3cc(CCO)nn3)[C@H]([Si](C)(C)c3ccc(OC)cc3)[C@H]2C)c2cc(NC(=O)c3ccc(OC)cc3)ccc21 | 1.18 | 0.0251 | 0.113 | -0.654 (inactive) | 0.402 | 0.546 | 0.283 | 0.571 | 0.493 | 1.32 | 0.988 | -3.92 | 0.415 | 0.317 | 0.33 | 0.0205 | -0.0035 | -0.056 | 0.403 | 1.54
C=CCOC(=O)[C@H]1[C@@H]2C(=O)O[C@@H](c3ccccc3)[C@@H](c3ccccc3)N2[C@@H](c2ccc(OCCOC(=O)[C@H]3C[C@H]4C(=O)N5CCC[C@H]5C(=O)N4[C@H]3c3cccc(OCCO)c3)cc2)[C@]12C(=O)Nc1ccccc12 | 1.52 | -0.125 | 0.297 | -0.676 (inactive) | 0.795 | 1.31 | 0.649 | 0.978 | 0.732 | 0.186 | 1.05 | -1.01 | 0.427 | 0.384 | 0.0829 | -0.0607 | 0.263 | 0.228 | 0.925 | 1.64
O=C1O[C@H](c2ccccc2)[C@H](c2ccccc2)N2[C@H]1[C@@H](C(=O)NC[C@H](O)c1ccccc1)[C@]1(C(=O)Nc3ccc(C#CC4(O)CCCCCC4)cc31)[C@H]2c1ccc(O)cc1 | 0.59 | 0.601 | 0.471 | 1.13 (inactive) | 1.05 | 1.15 | 0.251 | 0.715 | 0.324 | -0.0905 | 1.35 | 0.34 | 0.462 | 0.612 | 0.107 | -0.0542 | -0.0769 | 0.528 | 1.08 | 1.34
O=C(O)[C@H]1C[C@H]2C(=O)NCC(=O)N2[C@H]1c1cccc(OCCO)c1 | 1.69 | 0.809 | 0.725 | -0.387 (inactive) | 0.082 | 0.444 | 0.0343 | 0.778 | 0.552 | 1.5 | 0.22 | 3.1 | -0.166 | 0.338 | 0.921 | 0.291 | 0.0118 | 0.906 | 1.51 | 1.81
CCN(CC)c1ccc(N2CC=CC34O[C@@H]5C=CCOC(=O)[C@@H]5[C@H]3C(=O)N(C(C)CO)[C@@H]4C2=O)cc1 (stereo not given in full) | -0.928 | 0.0831 | 0.495 | -0.405 (inactive) | -0.749 | -2.21 | -1.5 | -1.5 | -1.01 | 0.509 | -1.09 | -0.533 | -1.21 | -1.1 | -0.201 | -0.154 | -0.153 | 0.166 | -0.438 | 0.0517
COc1ccc([Si](C)(C)[C@H]2[C@H](CCO)O[C@@]3(C(=O)N(Cc4ccc(N5C(=O)c6cccc7cccc5c67)cc4)c4ccccc43)[C@@H]2C)cc1 | 0.706 | 0.147 | 0.742 | -2.46 (inactive) | -0.0426 | -0.603 | -0.482 | -0.959 | -0.397 | 0.48 | 0.0848 | -4.78 | -0.385 | 1.57 | 1.28 | -0.129 | -0.138 | 0.467 | 0.18 | 1.05
C=C(COC)C(=O)CC[C@H](OC(=O)c1cccnc1)c1cccc(OCCO)c1 | 0.935 | 0.706 | 0.169 | -0.686 (inactive) | 1.09 | 0.538 | 0.041 | 0.431 | 0.994 | 1.23 | -0.298 | -0.87 | 0.203 | -0.638 | -0.282 | 0.506 | 0.841 | 0.958 | 1.49 | -0.923
C=C(CCCC)/C(=C/C[C@@H](OC(=O)c1ccncc1)c1ccc(OCCO)cc1)c1cnc2ccccc2c1 | 0.711 | 0.358 | 0.686 | -1.18 (inactive) | 1.24 | 0.633 | 1.15 | 1.53 | 1.68 | 1.8 | 0.602 | -1.3 | 0.737 | 0.0142 | -0.184 | -0.096 | 0.164 | 0.168 | -0.0621 | 3.3
C=CCC1(CC=C)C[C@H]2CO[C@H](c3ccc(OC)cc3)N2C1=O | 0.695 | -0.17 | 0.317 | -0.512 (inactive) | -0.193 | -0.217 | 0.291 | 0.576 | 0.917 | 1.55 | -0.107 | 0.805 | 0.447 | -1.56 | -2.31 | -0.124 | -0.271 | -0.0887 | 0.656 | 0.278
